# Inconclusive results are not listed. A call without a number means that no potency is given here. Active and inactive are the calls of the source. Calls follow the shape of the dose curve; as a rule, active = well fitted inhibition curve with a large enough effect; inconclusive = small, poorly fitted or top-dose-only effect; inactive = flat fitted curve, though single readings scatter.
# Target: Glutathione peroxidase 1 (Homo sapiens) (UniProt P07203)
# Assay: Primary qHTS Assay for Inhibitors of Recombinant Selenoprotein Glutathione Peroxidase 1 (GPX1) (AID 1845191); also: nearly all actives have a fitted effect of over 65% in size
# Settings: recombinant GPX1, GR-coupled NADPH fluorescence, 15 min; series mostly up to 27.7 µM
# Summary of the method: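 GPX1 10 nM, GR 100 nM, GSH 1 mM, NADPH 0.5 mM, CHP 0.5 mM (final). 30-min cpd preincubation, RT. Ex340/Em450 read t=0, t=15 min.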
# Glutathione peroxidase 1 (Homo sapiens), sequence (P07203 whole entry, looked up): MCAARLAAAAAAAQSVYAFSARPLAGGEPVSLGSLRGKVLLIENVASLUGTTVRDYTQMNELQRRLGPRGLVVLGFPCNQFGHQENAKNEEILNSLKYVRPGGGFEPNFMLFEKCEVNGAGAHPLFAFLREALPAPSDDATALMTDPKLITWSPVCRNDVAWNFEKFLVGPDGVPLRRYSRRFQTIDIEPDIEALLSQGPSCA
row,Compound,Potency
1,COc1cccc(Cn2ncc3c4sc(S(C)=O)cc4n(C)c3c2=O)c1 (stereo unspecified),inactive
2,CCCNCCOc1ccc(NC(=O)c2c[nH]c3c2C(=O)CCC3)cc1F,inactive
3,C/C=C(/C)C(=O)OC1C2OC2C2(CO2)C2C3OC(=O)C(C)C3CCC12C (stereo unspecified),inactive
4,CC(=O)OC1CCC2(C)C(CCC3(C)C2CC=C2C4CC(C)(C)CCC4(C)CCC23C)C1(C)C(=O)O (stereo unspecified),inactive
5,COc1cnc(-c2ccc(Cn3c(CC(C)(C)C(=O)O)c(SC(C)(C)C)c4cc(OC[C@@H]5Cc6ccccc6N5C(C)=O)ccc43)cc2)nc1,inactive
6,C=C(C)[C@@H]1CC[C@]2(C(=O)O)CC[C@]3(C)[C@H](CCC4[C@@]5(C)CCC(=O)C(C)(C)C5C(O)C[C@]43C)C12 (stereo partly specified),inactive
7,CC1=C2C[C@H]3OC(=O)[C@H](O)[C@@]4(O)[C@@H](C)[C@@H](O)[C@H](O)C([C@@]2(C)[C@H](O)[C@@H](O)C1)[C@@]34C (stereo partly specified),inactive
8,C=CC(C)(O)CC/C=C(\C)C(=O)O[C@@H]1[C@@H](O)[C@H](OC(C)(C=C)CC/C=C(\C)C(=O)O)O[C@H](CO)[C@H]1OC(=O)/C(C)=C/CCC(C)(O)C=C (stereo partly specified),inactive
9,NC[C@H]1CCC[C@@H](CNC(=O)[C@@H](Cc2c[nH]c3ccccc23)NC(=O)N2CCC3(C=Cc4ccccc43)CC2)C1,inactive
10,CCC(C)/C=C(C)/C=C/C1=CC2=C(Cl)C(=O)C(C)(OC(C)=O)C(=O)C2=CN1C(CC(=O)O)C(=O)O (stereo unspecified),inactive
11,CC1=CCC[C@@H]2[C@](CCc3ccoc3)(C(=O)O)[C@H](C)CC[C@@]12C,inactive
